Measurements from PubChem BioAssay (NCI).
Compounds without any hit were thinned out: in the full panel of roughly 79,000, 15% have a hit. A number with no mark means an inactive call. Calls of active or inactive are those of the source. Cut-off read from the data, not from the text of the source: active = growth inhibition above about 70%; inactive = the rest.

What was measured:
[1] = NCI Yeast Anticancer Drug Screen. Data for the rad50 strain (AID 155);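 note: 0% = growth of vehicle-only cultures of the same strain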; settings: S. cerevisiae rad50 strain growth inhibition, active compounds read high
Procedure, shortened: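 Yeast carrying a defined DNA repair defect were exposed to test compounds, and growth was compared with vehicle-treated controls to give percent inhibition.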

[2] = NCI Yeast Anticancer Drug Screen. Data for the mec2-1 strain (AID 157); settings: S. cerevisiae mec2-1 strain, active compounds read high
Procedure, shortened: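 Compounds were applied to mec2-1 yeast cells. Their growth was then compared with that of vehicle-treated cultures to give growth inhibition.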

[3] = NCI Yeast Anticancer Drug Screen. Data for the sgs1 mgt1 strain (AID 161);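 note: 0% = growth of cultures given vehicle only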; settings: S. cerevisiae sgs1 mgt1 strain, active compounds read high
Procedure, shortened: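 Compounds are added to genetically altered yeast, and growth is compared with cultures given vehicle alone to give percent inhibition.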

[4] = NCI Yeast Anticancer Drug Screen. Data for the cln2 rad14 strain (AID 165);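 note: 0% = growth equal to vehicle treated cultures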; settings: S. cerevisiae cln2 rad14 strain, active compounds read high
Procedure, shortened: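 Strain: cln2 rad14 yeast, altered in cell cycle control and DNA damage repair. Read-out: growth inhibition vs vehicle.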

[5] = NCI Yeast Anticancer Drug Screen. Data for the bub3 strain (AID 167); settings: S. cerevisiae bub3 mutant strain, active compounds read high
Procedure, shortened: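 Compounds were applied to a genetically altered yeast strain carrying a cell-cycle control defect. Growth inhibition was scored against vehicle-treated controls.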

[6] = NCI Yeast Anticancer Drug Screen. Data for the mlh1 rad18 strain (AID 175); settings: S. cerevisiae mlh1 rad18 strain growth inhibition, active compounds read high
Procedure, shortened: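 A repair-deficient yeast strain is exposed to test compound, and growth is scored relative to vehicle-treated controls.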

[7] = at 5.0 µM (retest, dose inferred, filed as 0.5)
[8] = at 50.0 µM (retest, dose inferred, filed as 5.0)

## O=C1NC(=O)c2cccc3cccc1c23
[1]; [7]
  growth inhibition: 20%
[1]; [8]
  growth inhibition: 68%
[1]; at 50.0 µM
  growth inhibition: 88.4% (active)
[2]; [7]
  growth inhibition: 7%
[2]; [8]
  growth inhibition: 25%
[2]; at 50.0 µM
  growth inhibition: 52.6%
[3]; [7]
  growth inhibition: 4%
[3]; [8]
  growth inhibition: 37%
[3]; at 50.0 µM
  growth inhibition: 80.3% (active)
[4]; [7]
  growth inhibition: -5%
[4]; [8]
  growth inhibition: 20%
[4]; at 50.0 µM
  growth inhibition: 64.5%
[5]; [7]
  growth inhibition: 3%
[5]; [8]
  growth inhibition: 22%
[5]; at 50.0 µM
  growth inhibition: 63.1%
[6]; [7]
  growth inhibition: 7%
[6]; [8]
  growth inhibition: 55%
[6]; at 50.0 µM
  growth inhibition: 84.5% (active)

## CCCCN(CCO)CCNc1ccc(C)c2sc3ccccc3c(=O)c12
[1]; [7]
  growth inhibition: 17%
[1]; [8]
  growth inhibition: 99% (active)
[1]; at 50.0 µM
  growth inhibition: 99.7% (active)
[2]; [7]
  growth inhibition: 14%
[2]; [8]
  growth inhibition: 99% (active)
[2]; at 50.0 µM
  growth inhibition: 99.8% (active)
[3]; [7]
  growth inhibition: 29%
[3]; [8]
  growth inhibition: 100% (active)
[3]; at 50.0 µM
  growth inhibition: 99.6% (active)
[4]; [7]
  growth inhibition: 17%
[4]; [8]
  growth inhibition: 99% (active)
[4]; at 50.0 µM
  growth inhibition: 99.7% (active)
[5]; [7]
  growth inhibition: 24%
[5]; [8]
  growth inhibition: 99% (active)
[5]; at 50.0 µM
  growth inhibition: 99.6% (active)
[6]; [7]
  growth inhibition: 22%
[6]; [8]
  growth inhibition: 99% (active)
[6]; at 50.0 µM
  growth inhibition: 95.5% (active)

## O=C1OC(OC/C(Br)=C(/Br)COC2OC(=O)C(Cl)=C2Cl)C(Cl)=C1Cl (configuration not stated)
[1]; [7]
  growth inhibition: 93% (active)
[1]; [8]
  growth inhibition: 99% (active)
[1]; at 50.0 µM
  growth inhibition: 99.2% (active)
[2]; [7]
  growth inhibition: 64%
[2]; [8]
  growth inhibition: 99% (active)
[2]; at 50.0 µM
  growth inhibition: 99.4% (active)
[3]; [7]
  growth inhibition: 97% (active)
[3]; [8]
  growth inhibition: 100% (active)
[3]; at 50.0 µM
  growth inhibition: 98.9% (active)
[4]; [7]
  growth inhibition: 71% (active)
[4]; [8]
  growth inhibition: 98% (active)
[4]; at 50.0 µM
  growth inhibition: 97.3% (active)
[5]; [7]
  growth inhibition: 84% (active)
[5]; [8]
  growth inhibition: 99% (active)
[5]; at 50.0 µM
  growth inhibition: 98.8% (active)
[6]; [7]
  growth inhibition: 97% (active)
[6]; [8]
  growth inhibition: 99% (active)
[6]; at 50.0 µM
  growth inhibition: 98.7% (active)

## CC(C)C1(C)C(C#N)(C#N)C1(C#N)C#N
[1]; [7]
  growth inhibition: -94%
[1]; [8]
  growth inhibition: 94% (active)
[1]; at 50.0 µM
  growth inhibition: 79.8% (active)
[2]; [7]
  growth inhibition: -35%
[2]; [8]
  growth inhibition: 92% (active)
[2]; at 50.0 µM
  growth inhibition: 91.5% (active)
[3]; [7]
  growth inhibition: -46%
[3]; [8]
  growth inhibition: 90% (active)
[3]; at 50.0 µM
  growth inhibition: 95.5% (active)
[4]; [7]
  growth inhibition: -46%
[4]; [8]
  growth inhibition: 22%
[4]; at 50.0 µM
  growth inhibition: 48.4%
[5]; [7]
  growth inhibition: -39%
[5]; [8]
  growth inhibition: 91% (active)
[5]; at 50.0 µM
  growth inhibition: 92% (active)
[6]; [7]
  growth inhibition: -77%
[6]; [8]
  growth inhibition: 94% (active)
[6]; at 50.0 µM
  growth inhibition: 95.8% (active)

## COC(=O)N/N=C(/CC1(O)C(=O)Nc2ccccc21)c1ccc(Cl)cc1Cl (configuration not stated)
[1]; [7]
  growth inhibition: 21%
[1]; [8]
  growth inhibition: 97% (active)
[1]; at 50.0 µM
  growth inhibition: 97.5% (active)
[2]; [7]
  growth inhibition: 10%
[2]; [8]
  growth inhibition: 97% (active)
[2]; at 50.0 µM
  growth inhibition: 98.5% (active)
[3]; [7]
  growth inhibition: 32%
[3]; [8]
  growth inhibition: 97% (active)
[3]; at 50.0 µM
  growth inhibition: 98.2% (active)
[4]; [7]
  growth inhibition: 12%
[4]; [8]
  growth inhibition: 97% (active)
[4]; at 50.0 µM
  growth inhibition: 92.3% (active)
[5]; [7]
  growth inhibition: 8%
[5]; [8]
  growth inhibition: 97% (active)
[5]; at 50.0 µM
  growth inhibition: 96.8% (active)
[6]; [7]
  growth inhibition: 19%
[6]; [8]
  growth inhibition: 94% (active)
[6]; at 50.0 µM
  growth inhibition: 97.8% (active)

## COc1cc(OC)cc(C2SCC(=O)N2c2nncs2)c1 (configuration not stated)
[1]; [7]
  growth inhibition: 2%
[1]; [8]
  growth inhibition: 2%
[1]; at 50.0 µM
  growth inhibition: 20.2%
[2]; [7]
  growth inhibition: -5%
[2]; [8]
  growth inhibition: -3%
[2]; at 50.0 µM
  growth inhibition: 97% (active)
[3]; [7]
  growth inhibition: 0%
[3]; [8]
  growth inhibition: 2%
[3]; at 50.0 µM
  growth inhibition: 55.5%
[4]; [7]
  growth inhibition: -2%
[4]; [8]
  growth inhibition: 2%
[4]; at 50.0 µM
  growth inhibition: 98.8% (active)
[5]; [7]
  growth inhibition: 1%
[5]; [8]
  growth inhibition: 13%
[5]; at 50.0 µM
  growth inhibition: 98.6% (active)
[6]; [7]
  growth inhibition: 0%
[6]; [8]
  growth inhibition: 4%
[6]; at 50.0 µM
  growth inhibition: 96.8% (active)

## O=C1C=C(Cl)C(=O)C(Cl)=C1Cl
[1]; [7]
  growth inhibition: -14%
[1]; [8]
  growth inhibition: 99% (active)
[1]; at 50.0 µM
  growth inhibition: 99.2% (active)
[2]; [7]
  growth inhibition: 11%
[2]; [8]
  growth inhibition: 99% (active)
[2]; at 50.0 µM
  growth inhibition: 99.3% (active)
[3]; [7]
  growth inhibition: 12%
[3]; [8]
  growth inhibition: 99% (active)
[3]; at 50.0 µM
  growth inhibition: 99.2% (active)
[4]; [7]
  growth inhibition: -25%
[4]; [8]
  growth inhibition: 91% (active)
[4]; at 50.0 µM
  growth inhibition: 98.7% (active)
[5]; [7]
  growth inhibition: 8%
[5]; [8]
  growth inhibition: 99% (active)
[5]; at 50.0 µM
  growth inhibition: 99% (active)
[6]; [7]
  growth inhibition: 3%
[6]; [8]
  growth inhibition: 99% (active)
[6]; at 50.0 µM
  growth inhibition: 98.8% (active)

## CCCCCCCCCCCCCC(=O)OCCCC1CCCO1 (configuration not stated)
[1]; [7]
  growth inhibition: -2%
[1]; [8]
  growth inhibition: -2%
[1]; at 50.0 µM
  growth inhibition: 8.55%
[2]; [7]
  growth inhibition: -2%
[2]; [8]
  growth inhibition: 2%
[2]; at 50.0 µM
  growth inhibition: -13.8%
[3]; [7]
  growth inhibition: -1%
[3]; [8]
  growth inhibition: 4%
[3]; at 50.0 µM
  growth inhibition: 13.2%
[4]; [7]
  growth inhibition: 7%
[4]; [8]
  growth inhibition: 7%
[4]; at 50.0 µM
  growth inhibition: 53.6%
[5]; [7]
  growth inhibition: -2%
[5]; [8]
  growth inhibition: -3%
[5]; at 50.0 µM
  growth inhibition: 11.3%
[6]; [7]
  growth inhibition: 11%
[6]; [8]
  growth inhibition: 0%
[6]; at 50.0 µM
  growth inhibition: -38.2%

## ClC1=CC(Cl)=C2N=C(C(Cl)(Cl)Cl)N=C3N=C(C(Cl)(Cl)Cl)N=C1N32
[1]; [7]
  growth inhibition: 29%
[1]; [8]
  growth inhibition: 80% (active)
[1]; at 50.0 µM
  growth inhibition: 99.3% (active)
[2]; [7]
  growth inhibition: 4%
[2]; [8]
  growth inhibition: 88% (active)
[2]; at 50.0 µM
  growth inhibition: 99.5% (active)
[3]; [7]
  growth inhibition: 44%
[3]; [8]
  growth inhibition: 85% (active)
[3]; at 50.0 µM
  growth inhibition: 99.2% (active)
[4]; [7]
  growth inhibition: 12%
[4]; [8]
  growth inhibition: 57%
[4]; at 50.0 µM
  growth inhibition: 99% (active)
[5]; [7]
  growth inhibition: 21%
[5]; [8]
  growth inhibition: 94% (active)
[5]; at 50.0 µM
  growth inhibition: 99.3% (active)
[6]; [7]
  growth inhibition: 36%
[6]; [8]
  growth inhibition: 86% (active)
[6]; at 50.0 µM
  growth inhibition: 99% (active)
